CCT chaperon mod: High-Throughput Screening for Modulators of Cytosolic Chaperonin Activity | purified chaperonin ATPase assay, HTRF ADP detection, 30 min | activity change, % (test concentration not listed), hits read low | hit rate 0.3% among 360,000 | AID 651819, 2012; in the data active means activity change below about -30%
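Enzyme 40 or 20 nM (batch-dependent) in Tris pH 7.4/KCl/MgCl2/DTT; cpd 76 uM single point; ATP 10 uM; 30 min 37 °C; Transcreener ADP HTRF detection, 30 min RT; ratio 665/615.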
MmCpn inh: Inhibitors of TCP-1 ring complex (TRiC) of Methanococcus maripaludis (MmCpn): qHTS | Chaperonin Mm-Cpn (Methanococcus maripaludis) | purified Mm-Cpn ATPase, ADP Transcreener TR-FRET | AID 504842, 2011 | Potency, µM (highest dose often 76.9 µM), most hits filed as inhibitors | hit rate 0.031% among 330,000; further: nearly all actives have a fitted effect of over 80% in size
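Inhibition of chaperonin ATP hydrolysis is measured as reduced ADP production, detected by competitive TR-FRET in which signal falls with ADP. Final enzyme 25 nM and ATP 10 uM, reacted 30 min at 37°C.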
AT treatment: qHTS Assay for Identifying a Potential Treatment of Ataxia-Telangiectasia; Potency, µM (top dose mostly 57.5 µM), actives largely listed as activators; F2112 A-T fibroblasts, KAP-1 phosphorylation AlphaLISA; neocarzinostatin DNA damage 30 min before lysis; hit rate 0.19% among 320,000; further: nearly all actives have a fitted effect of over 45% in size
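hTERT-immortalized A-T patient fibroblasts (F2112), 500 cells/well in OPTI-MEM, 1% FBS, got compounds for 60 min, then NCS for 30 min at 37C. Lysates were then assayed for phospho-KAP-1 by AlphaLISA (anti-pKAP1 donor, anti-KAP1 acceptor beads), 6 hr at 25C.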
Anesthetic bind: qHTS Assay for Identification of Novel General Anesthetics; Ferritin light chain (Equus caballus), P02791; apoferritin/1-aminoanthracene competitive binding, fluorescence; Potency, µM (titrated, usually from 77.5 µM), hits mostly inhibitors; hit rate 0.074% among 350,000; AID 485281, 2010; further: nearly all actives have a fitted effect of over 20% in size
Target sequence (P02791 2-175 limits assumed): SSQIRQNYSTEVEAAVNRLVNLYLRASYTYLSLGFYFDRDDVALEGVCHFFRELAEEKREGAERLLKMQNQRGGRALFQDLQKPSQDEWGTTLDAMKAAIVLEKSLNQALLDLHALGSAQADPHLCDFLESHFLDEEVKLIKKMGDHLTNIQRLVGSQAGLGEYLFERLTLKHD
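10 uM apoferritin + 50% sat. 1-AMA, PBS; cpd 10 min RT; Ex380/Em535 endpoint; normalized to free probe vs complex; 4-param Hill fit; propofol titration as pos. ctrl.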
Each line names hits and unclear results; the compound was inactive in the other large screens. An excerpt weighted towards active compounds, which were near 0.47% of everything screened. Unless noted, the call rests on the fitted dose curve; in most records, active means well fitted curve in the direction sought with a large enough effect; inconclusive means small, poorly fitted or top-dose-only effect, or another doubt; inactive means no such curve, though single readings can be large; an effect the other way counts as inactive or inconclusive.

O=C(OCC(=O)C12CC3CC(CC(C3)C1)C2)c1ccc(O)cc1	none (no result: Anesthetic bind)
Cc1ccc(C)c(CNS(=O)(=O)c2ccc3c(c2)C(C)(C)C(=O)N3C)c1	CCT chaperon mod -34, Anesthetic bind inconclusive
CC1Cc2ccccc2N1C(=O)CSc1ccccc1 (stereo unspecified)	Anesthetic bind 6.3µM
CCSC[C@H](NC(=O)[C@H](C)N)C(=O)N[C@@H](CC(=O)O)C(=O)N[C@H](C(=O)N[C@@H](C)C(=O)N[C@H](C(=O)N[C@@H](CSCC)C(=O)N[C@H](C(=O)N[C@H](C(=O)N[C@@H](Cc1cnc[nH]1)C(=O)N[C@@H](CCCNC(=N)N)C(=O)N[C@@H](CC(C)C)C(=O)N[C@@H](C)C(=O)NCC(=O)N[C@@H](CC(C)C)C(=O)N[C@@H](CC(C)C)C(=O)N[C@@H](CO)C(=O)N[C@@H](CCCNC(=N)N)C(=O)N[C@@H](CO)C(=O)NCC(=O)NCC(=O)N[C@H](C(=O)N[C@H](C(=O)N[C@@H](CCCCN)C(=O)N[C@@H](CC(N)=O)C(=O)N[C@@H](CC(N)=O)C(=O)N[C@@H](Cc1ccccc1)C(=O)N[C@H](C(=O)N1CCC[C@H]1C(=O)N[C@H](C(=O)N[C@@H](CC(N)=O)C(=O)N[C@H](C(=O)NCC(=O)N[C@@H](CO)C(=O)N[C@@H](CCCCN)C(=O)N[C@@H](C)C(=O)N[C@@H](Cc1ccccc1)C(N)=O)C(C)C)[C@@H](C)O)C(C)C)C(C)C)C(C)C)[C@@H](C)O)C(C)C)[C@@H](C)O)[C@@H](C)O	none (no result: CCT chaperon mod, MmCpn inh, AT treatment)
CC(C)[N+]1(C)[C@@H]2CC[C@H]1CC(OC(=O)[C@@H](CO)c1ccccc1)C2 (stereo partly specified)	none (no result: CCT chaperon mod, MmCpn inh, AT treatment)
Cc1cccc(OCC(=O)Nc2ccccc2N2CCCC2)c1C	none (no result: Anesthetic bind)
Oc1ccc(N=Nc2ccc3c(c2)OCO3)c2ccccc12	AT treatment 10µM (no result: CCT chaperon mod)
CC(CC(=O)Nc1ncc([N+](=O)[O-])s1)c1ccccc1 (stereo unspecified)	Anesthetic bind 35µM
Cc1cc(-c2ccc(C)c(S(=O)(=O)N3CC(=O)Nc4ccccc43)c2)on1	CCT chaperon mod -35
CC(C)C1CC(CCN)(c2ccccc2)CCO1 (stereo unspecified)	AT treatment 2.8µM
Cc1cc(Oc2ccccc2)nc(-c2ccccc2)n1	AT treatment 18µM
CCN(CC)c1ncnc2c1cnn2-c1cc(Cl)ccc1C	none (no result: CCT chaperon mod, MmCpn inh, AT treatment)
COc1ccc(Nc2oc(-c3cccs3)nc2C#N)cc1	CCT chaperon mod -37
Cc1cccc(-c2csc(N3CCC(C(N)=O)CC3)n2)c1	none (no result: CCT chaperon mod, AT treatment, Anesthetic bind)
N#Cc1ccc(-c2csc(NC(=O)c3ccc(N4C(=O)CCC4=O)cc3)n2)cc1	MmCpn inh 32µM, AT treatment inconclusive
COc1ccc2c(c1)C(=O)CC(O)(C(F)F)O2 (stereo unspecified)	none
CCOC(=O)C(=O)Cc1nc(OCc2ccccc2)cc(OCc2ccccc2)n1	CCT chaperon mod -39 (no result: MmCpn inh, AT treatment, Anesthetic bind)
COc1cc(OC)c(NC(=O)c2csc3c2CCC(C)C3)cc1Cl (stereo unspecified)	none (no result: CCT chaperon mod, MmCpn inh, AT treatment)
COc1ccc(C(CNC(=O)c2cccc(S(=O)(=O)Nc3ccccc3OC)c2)N2CCCC2)cc1 (stereo unspecified)	CCT chaperon mod -51 (no result: Anesthetic bind)
CC1CN(C(=O)Nc2ccc(C(=O)NCCc3ccc(Cl)cc3)cc2)c2ccccc2S1 (stereo unspecified)	none (no result: CCT chaperon mod, MmCpn inh, AT treatment)
C[C@]1(OC(=O)/C=C\c2ccccc2)C[C@@H](O)[C@@]2(O)C=CO[C@@H](O[C@H]3O[C@@H](CO)[C@@H](O)[C@@H](O)[C@@H]3O)[C@H]21	none (no result: CCT chaperon mod, MmCpn inh, AT treatment)
O=C1NC(c2cccs2)Nc2sc3c(c21)CCCC3 (stereo unspecified)	CCT chaperon mod -94
Cc1ccc(OCCCC(=O)N2CCN(S(=O)(=O)c3cccc(F)c3)CC2)cc1	none (no result: Anesthetic bind)
O=C(Nc1ccccc1N1CCCC1)c1ccccc1F	none
CC(C)C(=O)Nc1nc(-c2ccc(S(=O)(=O)N3CCOCC3)cc2)cs1	AT treatment 13µM
O=C1CN(S(=O)(=O)c2ccc([N+](=O)[O-])cc2)CC(=O)N1	CCT chaperon mod -52
COc1ccc(-c2cc(C)no2)cc1S(=O)(=O)N1CCc2ccccc21	none (no result: CCT chaperon mod, MmCpn inh, AT treatment)
c1ccc2[nH]c(CN3CCOCC3)nc2c1	none
CCOc1ccc(-c2nonc2NC(=O)c2oc3ccc(Br)cc3c2C)cc1	none (no result: CCT chaperon mod, MmCpn inh, AT treatment)
CCn1c(C)c(C(=O)O)c2cc(OC)c3ccccc3c21	AT treatment 10µM
O=C(O)Cc1csc(Nc2cccc(Cl)c2)n1	Anesthetic bind 10µM
NC(=O)C1CCN(c2nc(-c3ccccc3Cl)cs2)CC1	none (no result: CCT chaperon mod, AT treatment, Anesthetic bind)
O=C(Nc1ccc([N+](=O)[O-])cc1)c1ccc(S(=O)(=O)N2CCCC2)cc1	none
CCOC(=O)C(=CNc1cccc(C)c1C)C(=O)OCC	CCT chaperon mod -122
O=S(=O)(Nc1ccc(-c2nc3cccnc3s2)cc1)c1ccc(Cl)s1	none
CCOc1ccccc1CNS(=O)(=O)c1ccc2c(c1)C(C)(C)C(=O)N2C	none
Cc1ccc2nc(Cl)c(C3CC(c4ccco4)=NN3C(=O)CCCC(=O)O)cc2c1 (stereo unspecified)	CCT chaperon mod -109
CCOC(=O)C1CCN(c2nc3ccccc3nc2C(C#N)C(=O)NCCc2ccccc2)CC1 (stereo unspecified)	Anesthetic bind 14µM (no result: CCT chaperon mod)
COc1ccc(C2/C(=C(\O)c3cc(C)ccc3C)C(=O)C(=O)N2CCN(C)C)cc1OC (stereo unspecified)	CCT chaperon mod -80
Cc1c(C)c2c(cc(C)c3c(-c4ccccc4)coc32)oc1=O	none (no result: CCT chaperon mod, MmCpn inh, AT treatment)
O=C(Nc1ccccc1N1CCCCC1)c1ccccc1F	AT treatment 28µM
CC1CCc2c(sc(NC(=O)Cc3ccccc3)c2C(=O)Nc2ccc(Cl)cc2)C1 (stereo unspecified)	none (no result: CCT chaperon mod, MmCpn inh, AT treatment)
CCCn1nc(NC(=O)c2ccco2)c2cc3cc(C)ccc3nc21	AT treatment 22µM
CCN(CC)c1ccc(/C=N/NC(=O)c2ccc(O)cc2)cc1	none (no result: CCT chaperon mod, MmCpn inh, AT treatment)
Cc1ccc(C)c(CN2C(=O)c3ccccc3S(=O)(=O)c3ccc(C(=O)NCc4ccccc4)cc32)c1	none (no result: CCT chaperon mod, MmCpn inh, AT treatment)
CC(C)c1ccc(Nc2nc(CC(=O)O)cs2)cc1	Anesthetic bind inconclusive
COc1ccc(-c2cc(C)no2)cc1S(=O)(=O)N1CCOc2ccccc21	CCT chaperon mod -81
COc1ccccc1-c1sc2ccccc2c1-c1ccc(OCCN2CCOCC2)cc1	MmCpn inh 40µM (no result: Anesthetic bind)
Cc1cc(C)cc(C(=O)N2CCCCCC2)c1	Anesthetic bind 13µM (no result: AT treatment)
